Assay results as given in PubChem BioAssay (NCI).
“And” between values parts separate entries of the source, which are not always exact repeats. Identical values can stand only once. Compounds without any hit were thinned out: in the full panel of roughly 83,000, 20% have a hit.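 Method: cells in 96-well plates; compound added at one concentration; 48 h incubation; percent growth measured; values under 10 scored active.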 The source made the active and inactive calls.

How the values were obtained:
Experiment in all cases: NCI-60 one-dose screen, 48 h (100 = growth as untreated, 0 = no growth, -100 = all killed)
Settings in all cases: 10 µM unless noted
UACC-62 melanoma = tested on: UACC-62 melanoma
TK-10 renal = tested on: TK-10 renal
SK-MEL-28 melanoma = tested on: SK-MEL-28 melanoma
EKVX NSCLC = tested on: EKVX NSCLC

Structure (SMILES)	growth (UACC-62 melanoma)	growth (TK-10 renal)	growth (SK-MEL-28 melanoma)	growth (EKVX NSCLC)
COc1c(O)ccc(C2=Cc3ccc(O)cc3OC2)c1OC	-72.2% [100 µM] (active) and -24.7% [100 µM] (active)	1.01% [100 µM] (active) and 9.04% [100 µM] (active)		
Cc1ccc(OC2CC(n3cnc4ncnc(Cl)c43)OC2Oc2ccc(C)cc2)cc1 (configuration not stated)	11.7% [100 µM] (inactive) and -100% [100 µM] (active)	85% [100 µM] (inactive) and -100% [100 µM] (active)		
CC(=O)c1ccc(NC(=O)/C(CC(=O)/C=C/c2ccccc2)=N/NC(N)=S)cc1	91.1% [100 µM] (inactive) and 43.7% [100 µM] (inactive)	125% [100 µM] (inactive) and 43.7% [100 µM] (inactive)		
C[C@@H]1C[C@](O)([C@@H](C)Cl)C(=O)O[C@@H]2CCN3CC=C(COC(=O)[C@]1(C)O)[C@H]23	77.3% [100 µM] (inactive) and 83.1% [100 µM] (inactive)	66.6% [100 µM] (inactive) and 88% [100 µM] (inactive)		
COc1ccc2cc(CN3CCC(C4CCNCC4)CC3)ccc2c1	-93.1% [100 µM] (active) and -100% [100 µM] (active)	-89.6% [100 µM] (active) and -100% [100 µM] (active)		
CC(=Nc1ccncc1)C(C)=Nc1ccncc1	-98.5% [100 µM] (active) and -100% [100 µM] (active)	-74.8% [100 µM] (active) and -52.5% [100 µM] (active)		
O=C1c2cccnc2-c2nccc3ccnc1c23	-95.5% [100 µM] (active) and -100% [100 µM] (active)	-100% [100 µM] (active)		
CSc1nc(Br)nc2ncn(C3CC(Oc4ccc(C)cc4)C(COc4ccc(C)cc4)O3)c12 (configuration not stated)	84.5% [100 µM] (inactive) and -65.3% [100 µM] (active)	111% [100 µM] (inactive) and -100% [100 µM] (active)		
CC1(C)S[C@H](CN)N[C@H]1C(=O)OC(c1ccccc1)c1ccccc1	34.2% [100 µM] (inactive) and -100% [100 µM] (active)	49% [100 µM] (inactive) and -32.5% [100 µM] (active)		
O=c1c2ccccc2nc(-c2ccccc2)n1/N=C/c1ccccc1[N+](=O)[O-]	54.7% [100 µM] (inactive) and 24.5% [100 µM] (inactive)	66.7% [100 µM] (inactive) and 0.136% [100 µM] (active)		
COc1ccc(N=C(C)C(C)=Nc2ccc(OC)cc2)cc1	9.18% [100 µM] (active) and 4.99% [100 µM] (active)	77.8% [100 µM] (inactive) and -88.6% [100 µM] (active)		
COc1ccc2c(c1)N(C(C)=O)CN1C(=O)CCC21 (configuration not stated)	87.4% [100 µM] (inactive) and 102% [100 µM] (inactive)	93% [100 µM] (inactive) and 101% [100 µM] (inactive)		
CNC(=S)c1nnsc1N	70.7% [100 µM] (inactive) and -2.69% [100 µM] (active)	103% [100 µM] (inactive) and 37.1% [100 µM] (inactive)		
COc1ccc(/C=C2/NC(=S)N=C2Cl)cc1	82.8% [100 µM] (inactive) and 23.4% [100 µM] (inactive)	92.7% [100 µM] (inactive) and -42.1% [100 µM] (active)		
O=C1NC(N/N=C\C(O)C(O)C(O)C(O)CO)=N/C1=C\c1ccc(Cl)cc1 (configuration not stated)	-24.3% [100 µM] (active) and -100% [100 µM] (active)	47.7% [100 µM] (inactive) and -100% [100 µM] (active)		
COc1ccc(C)cc1NC(=S)C#N	74.4% [100 µM] (inactive) and 31.4% [100 µM] (inactive)	112% [100 µM] (inactive) and 36.2% [100 µM] (inactive)		

Structure (SMILES)	growth (UACC-62 melanoma)	growth (TK-10 renal)	growth (SK-MEL-28 melanoma)	growth (EKVX NSCLC)
CC(C)=CCc1c(OC(=O)c2c(C)cc(O)cc2O)cc(CO)c(CO)c1O	-76.6% [100 µM] (active) and -100% [100 µM] (active)	1.66% [100 µM] (active) and -100% [100 µM] (active)		
C/C=C1\NC(=O)[C@H]2CSSCCC=C[C@H](CC(=O)N[C@H](C(C)C)C(=O)N2)OC(=O)[C@H](C(C)C)NC1=O	-83.2% [0.1 µM] (active) and -98.1% [0.1 µM] (active)	-93% [0.1 µM] (active) and -98.3% [0.1 µM] (active)		
CC/C(Cl)=N\OC(=O)Nc1ccc(OC)cc1	-92.2% [100 µM] (active) and -94.2% [100 µM] (active)	-100% [100 µM] (active)		
NNc1[nH]c(=S)[nH]c1C(N)=O	98.3% [100 µM] (inactive) and 90.9% [100 µM] (inactive)	121% [100 µM] (inactive) and 111% [100 µM] (inactive)		
COC(=O)c1cc(C#N)[nH]c1-c1ccsc1	67.3% [100 µM] (inactive) and 25.1% [100 µM] (inactive)	93.8% [100 µM] (inactive) and 19.4% [100 µM] (inactive)		
CCCCCCCCOC(=O)C12Oc3ccc(-c4ccc5c(c4O)C(O)=C4C(=O)CC(C)C(O)C4(C(=O)OCCCCCCCC)O5)c(O)c3C(O)=C1C(=O)CC(C)C2O (configuration not stated)	-66.7% [100 µM] (active) and -97.2% [100 µM] (active)	-21.8% [100 µM] (active) and -100% [100 µM] (active)		
COc1ccc(OC)c(N(CN2C(=O)CCC2C(=O)O)C(C)=O)c1 (configuration not stated)	80.4% [100 µM] (inactive) and 103% [100 µM] (inactive)	78.2% [100 µM] (inactive) and 103% [100 µM] (inactive)		
COc1ccc2cc1Oc1ccc(cc1)C[C@@H]1c3cc(c(OC)cc3CCN1C)Oc1c(OC)c(OC)cc3c1[C@H](C2)N(C)CC3	20.3% [100 µM] (inactive) and -83.9% [100 µM] (active)	33.5% [100 µM] (inactive) and -100% [100 µM] (active)		
NC1N=C(c2ccc(Cl)cc2)C2=C(N1)c1ccccc1CC2 (configuration not stated)	36.7% [100 µM] (inactive) and -55.8% [100 µM] (active)	76.2% [100 µM] (inactive) and -97.6% [100 µM] (active)		
C[C@]12CC[C@@H]3c4ccc(OS(N)(=O)=O)cc4CC[C@H]3[C@@H]1CCC2=O	9.29% [100 µM] (active) and 48.3% [100 µM] (inactive)	31.9% [100 µM] (inactive) and 68.9% [100 µM] (inactive)		
CCCCCC(O)(CCCCC)CCCCCCCCC1=C(O)c2ccccc2C(=O)C1=O	-74.8% [100 µM] (active) and -14.4% [100 µM] (active)	0.969% [100 µM] (active) and -7.87% [100 µM] (active)		
COC(=O)c1cnn2c1n[n+]([O-])c1ccccc12	72.4% [100 µM] (inactive) and -65.7% [100 µM] (active)	126% [100 µM] (inactive) and 78.8% [100 µM] (inactive)		
CCn1c2c(c3ccccc3c1=O)C(=O)c1ccccc1-2	62.3% [100 µM] (inactive) and 2.6% [100 µM] (active)	73.6% [100 µM] (inactive) and -93.6% [100 µM] (active)		
COc1ccc(-c2nc3ccccc3c(=S)n2OC(C)=O)cc1	-63.4% [25 µM] (active) and -95.7% [25 µM] (active)	47% [25 µM] (inactive) and -21.7% [25 µM] (active)		
Nc1ccn(C2OC(CO)C(O)C2O)c(=O)n1 (configuration not stated)			58.1% (inactive) and 105% (inactive) and 110% (inactive)	99.2% (inactive) [middle of 4 runs]
